CYP2C19 inh = blockers of cytochrome P450 2C19 activity – biochemical, luminescence, ADME assay, primary screen; P33261; inhibition, % at 5 µM; 96,000 tested, 21% active; AID 778, 2007; CYP2C19 Supersomes, luciferin-H EGE luminescence, 30 min;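 active = CYP2C19 inhibition above a set limit at 5 µM in the primary screen, cut at about 50% in these data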
CYP2C9 inh = blockers of cytochrome P450 2C9 activity – biochemical, luminescence, ADME assay, primary screen; CYP2C9 Supersomes, luciferin-H conversion; inhibition, % at 5 µM; 96,000 tested, 20% active; AID 777, 2007;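 active = blocking of liver enzyme CYP2C9 beyond about 50% at 5 µM, limit read from the data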
CYP2C19 activ = human CYP2C19 activators, primary screen, biochemical, luminescence | Cytochrome P450 2C19 (Homo sapiens), P33261 | recombinant CYP2C19, luciferin-H EGE luminescence; stronger effect = higher value; 0 = fully inhibited enzyme, 1 = untreated enzyme | activation factor at 5 µM | 96,000 tested, under 10 active | AID 1025, 2008;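 active = activation factor of at least 2 at 5 µM in the primary screen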
Cav3 T inh = Cav3.2 calcium influx blockers – cell-based, Fluo-4 calcium fluorescence, FDSS, MLSMR library, primary screen; Voltage-dependent T-type calcium channel subunit alpha-1H (Homo sapiens), O95180; Cav3.2-expressing cells; stronger effect = lower value; B-score at 10 µM; 100,000 tested, 4% active; AID 449739, 2010;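 active = single-dose well whose peak fluorescence ratio is a statistical outlier from its plate by either plate-standardised score or position-corrected B-score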
Target sequence (O95180 whole entry, looked up): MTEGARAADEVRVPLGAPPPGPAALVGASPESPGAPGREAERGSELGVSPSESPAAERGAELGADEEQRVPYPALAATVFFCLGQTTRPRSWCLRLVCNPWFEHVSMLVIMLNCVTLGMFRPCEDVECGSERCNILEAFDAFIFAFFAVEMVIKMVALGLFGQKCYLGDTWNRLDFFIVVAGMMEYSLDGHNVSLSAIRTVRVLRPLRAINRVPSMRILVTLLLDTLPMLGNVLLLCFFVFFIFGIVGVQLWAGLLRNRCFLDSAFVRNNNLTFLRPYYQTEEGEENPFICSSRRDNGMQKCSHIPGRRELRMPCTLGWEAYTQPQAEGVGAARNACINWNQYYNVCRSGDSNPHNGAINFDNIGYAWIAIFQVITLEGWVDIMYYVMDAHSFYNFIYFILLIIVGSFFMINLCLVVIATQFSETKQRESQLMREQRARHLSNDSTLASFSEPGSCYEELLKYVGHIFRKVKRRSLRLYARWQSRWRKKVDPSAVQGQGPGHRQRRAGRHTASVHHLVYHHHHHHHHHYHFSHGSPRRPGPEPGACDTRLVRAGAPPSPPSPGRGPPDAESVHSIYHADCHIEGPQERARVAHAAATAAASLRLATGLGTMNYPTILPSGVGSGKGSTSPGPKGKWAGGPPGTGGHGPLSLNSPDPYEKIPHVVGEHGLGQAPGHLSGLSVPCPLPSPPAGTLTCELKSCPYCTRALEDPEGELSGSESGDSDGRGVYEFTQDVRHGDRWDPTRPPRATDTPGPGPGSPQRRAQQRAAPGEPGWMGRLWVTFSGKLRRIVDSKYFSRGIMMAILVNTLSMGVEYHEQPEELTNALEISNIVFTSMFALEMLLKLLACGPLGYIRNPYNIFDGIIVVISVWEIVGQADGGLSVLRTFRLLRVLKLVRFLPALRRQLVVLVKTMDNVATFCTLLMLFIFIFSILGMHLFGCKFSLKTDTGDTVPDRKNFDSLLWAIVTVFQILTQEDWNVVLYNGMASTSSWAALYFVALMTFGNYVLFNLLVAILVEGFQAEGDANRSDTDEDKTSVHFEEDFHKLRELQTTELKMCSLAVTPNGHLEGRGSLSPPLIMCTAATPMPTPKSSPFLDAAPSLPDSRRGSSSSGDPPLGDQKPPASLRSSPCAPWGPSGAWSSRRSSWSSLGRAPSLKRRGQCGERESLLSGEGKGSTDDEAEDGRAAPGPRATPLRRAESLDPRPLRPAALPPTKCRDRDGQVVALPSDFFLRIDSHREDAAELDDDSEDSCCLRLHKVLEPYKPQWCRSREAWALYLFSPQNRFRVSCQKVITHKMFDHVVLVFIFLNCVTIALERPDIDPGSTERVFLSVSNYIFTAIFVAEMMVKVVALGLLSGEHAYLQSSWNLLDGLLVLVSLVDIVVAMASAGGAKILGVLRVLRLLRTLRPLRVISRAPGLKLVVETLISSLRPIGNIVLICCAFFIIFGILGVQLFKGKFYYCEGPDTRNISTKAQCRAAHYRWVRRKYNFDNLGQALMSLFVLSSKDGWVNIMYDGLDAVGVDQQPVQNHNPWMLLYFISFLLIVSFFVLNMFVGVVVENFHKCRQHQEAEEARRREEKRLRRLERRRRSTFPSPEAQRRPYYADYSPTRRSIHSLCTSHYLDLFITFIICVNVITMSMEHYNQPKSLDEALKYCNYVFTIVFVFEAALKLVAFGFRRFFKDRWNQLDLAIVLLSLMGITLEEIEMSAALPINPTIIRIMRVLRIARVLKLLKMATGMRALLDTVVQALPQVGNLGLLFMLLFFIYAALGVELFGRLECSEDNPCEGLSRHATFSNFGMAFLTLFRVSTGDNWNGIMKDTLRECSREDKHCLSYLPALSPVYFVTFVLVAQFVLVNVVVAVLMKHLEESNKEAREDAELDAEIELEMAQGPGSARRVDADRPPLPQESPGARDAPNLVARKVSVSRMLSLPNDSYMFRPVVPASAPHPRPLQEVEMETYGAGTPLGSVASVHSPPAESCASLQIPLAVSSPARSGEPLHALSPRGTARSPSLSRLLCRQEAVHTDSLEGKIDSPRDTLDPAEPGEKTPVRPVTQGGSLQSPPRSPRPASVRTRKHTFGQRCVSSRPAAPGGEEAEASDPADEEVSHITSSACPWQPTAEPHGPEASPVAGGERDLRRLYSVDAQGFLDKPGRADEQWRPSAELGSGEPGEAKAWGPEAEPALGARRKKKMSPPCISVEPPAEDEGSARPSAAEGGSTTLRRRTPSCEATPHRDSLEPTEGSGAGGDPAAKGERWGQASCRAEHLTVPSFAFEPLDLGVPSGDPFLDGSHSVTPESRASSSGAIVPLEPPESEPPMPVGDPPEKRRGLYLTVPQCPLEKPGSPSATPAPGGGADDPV
CYP2C9 activ = human CYP2C9 activators, primary screen, biochemical, luminescence | Cytochrome P450 2C9 (Homo sapiens), P11712 | recombinant CYP2C9, luciferin-H conversion; stronger effect = higher value; factor 1 = untreated enzyme, 0 = blocked | activation factor at 5 µM | 96,000 tested, 1.4% active | AID 1024, 2008;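 active = activation factor of 2 or more for CYP2C9 at a 5 µM dose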
Of the large screens only hits and unclear results are named; the others gave an inactive call. Hits are enriched below; roughly 27% of the tested compounds scored in any of these assays.

Cc1ccc(C(=O)CSC2=C(C#N)C(c3ccco3)C3=C(CCCC3=O)N2)cc1 (stereo unspecified)	CYP2C19 inh 88, CYP2C9 inh 92
COc1ccc(CNC(=O)CN(c2cc(C)cc(C)c2)S(=O)(=O)c2c(C)noc2C)cc1	none
CCOCCN1CCN(c2c(C)c(C)nc3cc(-c4cc(OC)cc(OC)c4)nn23)CC1	CYP2C19 inh 87, CYP2C9 inh 54
CCOC(=O)C1=C(C)OC(N)=C(C#N)C1c1cc(F)ccc1F (stereo unspecified)	CYP2C19 inh 83
COCC(=O)N1CCN(c2ccc([N+](=O)[O-])cc2)CC1	none
Cc1ccc(NC(=O)C2CCCN(S(=O)(=O)c3cnc[nH]3)C2)cc1C (stereo unspecified)	CYP2C19 inh 90, CYP2C9 inh 86
COc1cc(C(=O)Nc2cc(C(F)(F)F)ccc2Cl)cc(OC)c1OC	none (no result: Cav3 T inh)
NC(=O)c1ccccc1NS(=O)(=O)c1ccccc1	CYP2C9 activ 2.3
O=c1c2cnn(-c3ccccc3)c2ncn1Cc1ccccc1	none (no result: CYP2C19 inh, CYP2C9 inh, CYP2C19 activ, CYP2C9 activ)
O=C(Nc1nc(-c2ccc(-c3ccccc3)cc2)cs1)C1CCCO1 (stereo unspecified)	none
O=C(CN1CCN(c2ccccc2F)CC1)c1ccc2cc[nH]c2c1	none (no result: Cav3 T inh)
CC1=NCC(C)c2c1[nH]c1ccccc21 (stereo unspecified)	none
CC(C)CN1C(=O)c2ccc(C(=O)Nc3nccs3)cc2C1=O	none (no result: Cav3 T inh)
COc1cccc(S(=O)(=O)Nc2ccc(C(=O)N3CCOCC3)cc2)c1	none
NC(=O)CSc1nc2cc3c(cc2c(=O)n1CCCC(=O)NCc1ccc2c(c1)OCO2)OCO3	CYP2C9 inh 74
CCOC(=O)/C(=C\c1cccnc1)C(=O)c1cc(C(C)=O)c(Nc2ccccc2)s1	CYP2C19 inh 65, CYP2C9 inh 100, Cav3 T inh 4.1
O=C(C1CCN(S(=O)(=O)c2ccc(Br)s2)CC1)N1CCc2ccccc21	none
N#Cc1ccc(N2CCN(C(=O)c3cccc(F)c3)CC2)c(F)c1	CYP2C19 inh 91.7
CC(C)(C)C1CCc2onc(C(=O)Nc3ccc(F)cc3F)c2C1 (stereo unspecified)	CYP2C19 inh 63
CCOc1ccc(C2CC(=O)c3c([nH]c(C(=O)OC)c3C)C2)cc1OC (stereo unspecified)	CYP2C9 inh 51.7
O=C1CC(c2ccccc2)CC(O)=C1C=NC1CCCC1 (stereo unspecified)	CYP2C19 inh 79.0
CCCCC1=CC2=CC(=O)C(C)(OC(=O)c3cnc4ccccc4n3)C(=O)C2=CO1 (stereo unspecified)	none (no result: CYP2C19 inh, CYP2C9 inh, CYP2C19 activ, CYP2C9 activ)
CCc1nc2ccccc2c(C(=O)OCC(=O)NCc2ccco2)c1C	CYP2C19 inh 56
COC(=O)C1=C(C)N(CC2CCCO2)C(=O)C1 (stereo unspecified)	none
COc1ccc(C(=O)Nc2ccccc2)cc1S(=O)(=O)Nc1cc(C)on1	none
O=C(Nc1nnc(-c2cccs2)o1)c1cccc(F)c1	none (no result: CYP2C19 inh, CYP2C9 inh, CYP2C19 activ, CYP2C9 activ)
Cc1cccc(-n2ncc3c(NCCCO)ncnc32)c1	CYP2C9 inh 64
Cc1cc(NC(=O)CSc2nc(-c3ccco3)cc(C(F)(F)F)n2)n(-c2ccccc2)n1	none (no result: CYP2C19 inh, CYP2C9 inh, CYP2C19 activ, CYP2C9 activ)
O=C(NC1CC1)c1ccc(S(=O)(=O)NC2CCCCCC2)cc1	CYP2C19 inh 54
CCS(=O)(=O)N1Cc2ccccc2CC1C(=O)OCC(=O)Nc1ccc(C)cc1 (stereo unspecified)	CYP2C19 inh 75
Cc1ccc(-n2nc(C)c(C3C(C#N)=C(N)OC4=C3C(=O)CC(C)(C)C4)c2Cl)cc1 (stereo unspecified)	none (no result: Cav3 T inh)
CCC(=O)Nc1ccc2oc(-c3ccccc3Br)nc2c1	none
CC(CCc1ccccc1)NC(=O)C1CCN(S(=O)(=O)c2cnc[nH]2)CC1 (stereo unspecified)	CYP2C19 inh 75, CYP2C9 inh 93
O=C1CCC(=O)N(O)CCCCCNC(=O)CCC(=O)N(O)CCCCNC(=O)CCC(=O)N(O)CCCCCN1	none (no result: CYP2C19 inh, CYP2C9 inh, CYP2C19 activ, CYP2C9 activ)
CNC(=O)CSc1nc2nc(C)cc(C)n2n1	none
COc1cc(C(=O)Nc2nc(-c3cccs3)cs2)cc(OC)c1OC	none
N#CC1=C(N)Oc2ccc3ccc(O)cc3c2C1c1cccnc1 (stereo unspecified)	none
COc1ccc2nc(NCc3ccccc3)[nH]c2c1	CYP2C19 inh 78
O=C(CSc1nc2ccccc2c(=O)n1NC(=O)c1ccccc1)c1ccc(Cl)cc1	CYP2C9 inh 78.1
S=C(c1ccc(N2CCOCC2)cc1)N1CCOCC1	none
O=C(CSc1nc2ccccc2c(=O)n1-c1cccc(C(F)(F)F)c1)NC1CC1	CYP2C19 inh 51
COc1ccc(C2/C(=C(/O)c3ccccc3)C(=O)C(=O)N2CCO)cc1 (stereo unspecified)	none (no result: Cav3 T inh)
CC(C)Oc1ccc(S(=O)(=O)N(C(C)C)C(C)C)cn1	none (no result: CYP2C19 inh, CYP2C9 inh, CYP2C19 activ, CYP2C9 activ)
Cn1cnnc1Sc1nc2ccccc2nc1NS(=O)(=O)c1ccccc1	CYP2C9 inh 97
O=C(NCc1ccncc1)C12CC3CC(CC(C3)C1)C2	CYP2C19 inh 52
O=C(N/N=C/c1cccc([N+](=O)[O-])c1)c1cc2c(ccc3ccccc32)o1	none (no result: Cav3 T inh)
COc1ccc(O)c(-c2cc(-c3cccs3)[nH]n2)c1	CYP2C9 inh 73.7
COc1ccc(OCCSc2ncn[nH]2)cc1	none
COC(=O)c1ccc(-c2ccco2)n1Cc1cc(C)ccc1C	none
COC(=O)c1ccccc1NC(=O)CSc1nccn1C	CYP2C19 inh 85
CCOC(=O)N(CC)OC(=O)Nc1ccc(Cl)cc1	CYP2C19 inh 78, CYP2C9 inh 58
O=C(NCCNCCO)C1(C(F)(F)F)C/C(=C\CCO)CCCO1 (stereo unspecified)	none (no result: CYP2C19 inh, CYP2C9 inh, CYP2C19 activ, CYP2C9 activ)
O=S(=O)(Nc1cnc2ccccc2c1)N1CCCCCC1	CYP2C19 inh 57
N#Cc1cnn(-c2ncnc3sc(-c4ccccc4)cc23)c1N	none
COCCNC(=O)c1c[nH]c2ccc(S(=O)(=O)N3CCC4(CC3)OCCO4)cc2c1=O	none
Cc1cccc(OCCCC(=O)NC(C)C)c1	none
Cc1nc2ccccc2n1CC(=O)NCc1ccccc1	none

Source: PubChem (several laboratories)
